From PubChem
ADAM17 inh: inhibitors of human ADAM17. 370,000 tested, 0.83% active. recombinant ADAM17, EDANS/DABCYL FRET peptide cleavage. P78536. inhibition, % at 6.95 µM;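 active = inhibition above the mean of compounds lying between control limits plus 3 SD, set per campaign, cut at about 8.5% in these data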;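 also: 0% = DMSO-only wells as the low control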
proKLK7 act: proKLK7 (human) activation, primary screen. activation, % at 7 µM. purified proKLK7, EDANS-DABCYL substrate fluorescence; 100% is mature enzyme control, 0% vehicle. 370,000 tested, 0.9% active;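 active = activation above the mean of all tested compounds plus 3 SD, computed per campaign excluding outliers beyond control limits, cut at about 13% in these data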
PLC-beta3 inh: inhibitors of human phospholipase C beta3; Q01970; Purified PLC-beta3, fluorogenic substrate, fluorescence; inhibition, % at 12.2 µM; 370,000 tested, 0.18% active; in the data active = inhibition above about 11%;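 also: 0% = median of compound wells on plate and 100% = full blocker control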
PLC-gamma1 inh: blocks human PLC-gamma1 enzyme activity | purified PLC-gamma1, fluorogenic substrate, fluorescence | 370,000 tested, 0.84% active | inhibition, % at 12.2 µM | AID 720700; in the data active = inhibition above about 9.5%
Target sequence (P19174 whole entry, looked up): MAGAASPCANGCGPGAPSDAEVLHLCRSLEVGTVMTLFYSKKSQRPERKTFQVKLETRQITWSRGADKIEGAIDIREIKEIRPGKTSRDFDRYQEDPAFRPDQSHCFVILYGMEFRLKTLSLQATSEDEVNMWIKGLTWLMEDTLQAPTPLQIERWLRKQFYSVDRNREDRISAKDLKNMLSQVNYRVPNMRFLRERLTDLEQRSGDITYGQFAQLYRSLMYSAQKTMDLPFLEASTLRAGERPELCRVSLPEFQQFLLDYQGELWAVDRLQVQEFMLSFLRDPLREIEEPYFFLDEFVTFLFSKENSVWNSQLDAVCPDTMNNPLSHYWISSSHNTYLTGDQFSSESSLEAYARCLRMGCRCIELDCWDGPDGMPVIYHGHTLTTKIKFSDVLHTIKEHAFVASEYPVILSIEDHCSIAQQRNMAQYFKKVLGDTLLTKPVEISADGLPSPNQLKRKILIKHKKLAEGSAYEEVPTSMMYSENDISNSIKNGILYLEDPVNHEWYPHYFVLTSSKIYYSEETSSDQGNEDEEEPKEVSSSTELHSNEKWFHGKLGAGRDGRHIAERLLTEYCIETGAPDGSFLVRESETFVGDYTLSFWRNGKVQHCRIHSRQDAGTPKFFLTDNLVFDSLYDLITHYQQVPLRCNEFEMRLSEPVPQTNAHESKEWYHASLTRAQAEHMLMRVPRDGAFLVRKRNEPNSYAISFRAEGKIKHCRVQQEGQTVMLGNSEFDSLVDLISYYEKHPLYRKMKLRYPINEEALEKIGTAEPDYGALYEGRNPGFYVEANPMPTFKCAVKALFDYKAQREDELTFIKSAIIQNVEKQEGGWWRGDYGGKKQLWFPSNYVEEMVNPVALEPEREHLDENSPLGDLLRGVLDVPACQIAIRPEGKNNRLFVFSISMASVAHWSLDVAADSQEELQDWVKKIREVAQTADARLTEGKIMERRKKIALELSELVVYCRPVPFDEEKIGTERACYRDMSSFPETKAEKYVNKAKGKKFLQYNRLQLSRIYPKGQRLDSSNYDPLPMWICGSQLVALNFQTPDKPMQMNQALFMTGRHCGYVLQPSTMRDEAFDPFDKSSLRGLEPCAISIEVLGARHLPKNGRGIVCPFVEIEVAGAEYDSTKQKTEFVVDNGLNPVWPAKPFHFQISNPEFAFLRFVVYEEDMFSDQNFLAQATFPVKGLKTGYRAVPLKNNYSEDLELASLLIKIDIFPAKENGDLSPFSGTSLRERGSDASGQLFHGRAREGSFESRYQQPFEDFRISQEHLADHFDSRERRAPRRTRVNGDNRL
ADAM10 inh: ADAM10 inhibition, QFRET primary screen. O14672. recombinant ADAM10, EDANS/DABCYL FRET peptide cleavage, 3 h. inhibition, % at 7 µM. 370,000 tested, 0.62% active;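 active = inhibition above a per-campaign cutoff equal to the mean of compounds falling between control-based bounds plus 3 SD, cut at about 20% in these data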;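 also: 0% = DMSO wells while the 100% control is not disclosed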
ADAM10 ctr: inhibits human ADAM10 in ADAM17 exosite counter-screen | shares compounds with ADAM17 inh | inhibition, % at 6.95 µM | 2,900 tested, 47% active | AID 743256 | recombinant ADAM10, EDANS/DABCYL FRET peptide cleavage, 3 h;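 active = mean inhibition over the triplicate runs exceeds the activity threshold set in the earlier primary screen, cut at about 20% in these data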;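 also: 0% = DMSO wells and 100% = marimastat wells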
ADAM17 confirm: human ADAM17 inhibition, confirmation; AID 743257; inhibition, % at 6.95 µM; shares compounds with ADAM17 inh; 2,900 tested, 65% active; recombinant ADAM17, EDANS/DABCYL QFRET peptide cleavage;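 active = mean inhibition across replicates above the hit cutoff set in the primary screen, cut at about 8.5% in these data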;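 also: 0% = DMSO wells and 100% = marimastat wells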
Numbers without * were called inactive; . = not tested or not shown. Rows were chosen to be rich in hits. Some 2.9% of all compounds tested hit in one or more screens of this group.

SMILES | ADAM17 inh | proKLK7 act | PLC-beta3 inh | PLC-gamma1 inh | ADAM10 inh | ADAM10 ctr | ADAM17 confirm
CCOC(=O)[C@@]12CCCC=C1N(CCc1ccc(Cl)cc1)C(=O)[C@H]2CC(=O)N1CCCC1 | 1 | 0 | -2 | -2 | -8 | . | .
Cc1ccc(CNC(=O)C(=O)NCCC2CCCCN2S(=O)(=O)c2ccc(C)cc2)cc1 (stereo not given) | 13* | 0 | -1 | 8 | 19 | 6 | 2
CCC1CC(=O)CCN1S(=O)(=O)c1ccc(C)cc1 (stereo not given) | 2 | 1 | 3 | 0 | -10 | . | .
Cn1cccc1C(=O)N1CCN(S(=O)(=O)c2cccs2)CC1 | -3 | 0 | 1 | -1 | -5 | . | .
Cc1cc(C(=O)OCC(=O)N2CCc3ccccc32)ccc1[N+](=O)[O-] | -9 | 0 | -7 | -1 | -11 | . | .
O=C(c1sccc1Cl)N1CCC(n2nnc3ncccc32)CC1 | -1 | 0 | -1 | 0 | -1 | . | .
O=C(Nc1ccccc1)C1=C[C@@H](C2CCCCC2)C[C@@H](OCc2ccc(CO)cc2)O1 | 8.7* | 0 | 2 | 5 | 18 | 19 | 13*
C=CCN1C(=O)[C@@H](CC(=O)NCc2cccc3ccccc23)[C@]2(C(=O)OCC)CCCCC/C=C/12 | 11* | 0 | 6 | 3 | 8 | 8 | 5
Cc1cccc(Nc2nc(N)c([N+](=O)[O-])c(NCc3ccccc3)n2)c1 | 9.2* | -1 | -3 | 3 | 13 | 10 | 5
C[C@@]12C(=O)N(c3cccc(F)c3)C(=O)N1[C@H](c1ccc(Cl)cc1)[C@@H]1C(=O)N(C3CCCCC3)C(=O)[C@@H]12 | 1 | 0 | 4 | 1 | 7 | . | .
COc1ccc(CN2C(=O)[C@@](O)(c3cccn3C)c3cc(Br)ccc32)cc1 | 2 | 0 | 3 | 3 | 11 | . | .
Cc1c(C(=O)N2CCN(C3CCS(=O)(=O)C3)CC2)oc2c(F)cccc12 (stereo not given) | -4 | -1 | -13 | -1 | -9 | . | .
Cn1nnnc1SCCNCc1cccc2ccccc12 | -5 | 0 | -137 | 0 | 4 | . | .
COc1cc2c(cc1NC(=O)CSc1nnc(-c3ccccc3C)n1Cc1ccco1)oc1ccccc12 | 10* | 0 | 3 | -1 | 19 | 22* | 15*
COc1ccc(S[C@]2(C(=O)N3CCN(C(C)=O)CC3)CC(=O)N(S(=O)(=O)c3ccc(F)cc3)[C@@H]2c2ccc(OC)cc2)cc1 | 6 | 1 | 0 | 2 | 13 | . | .
COc1ccccc1C1CC(c2ccc(Br)cc2)=NN1C(=O)c1cccnc1 (stereo not given) | 9.7* | 1 | -2 | 5 | 17 | 9 | 8
CCCCn1nnnc1C(c1cc2ccccc2o1)N1CCN(c2cc(C)nc3ccccc23)CC1 (stereo not given) | 8.8* | -2 | -5 | 0 | 10 | -13 | 1
CCOC(=O)c1cc(OC(=O)c2ccccc2OC)n(-c2ccccc2)n1 | 11* | 0 | 2 | 4 | 0 | 11 | 12*
CCn1nc([N+](=O)[O-])c(C(C#N)c2nc3ccccc3n2C)c(Cl)c1=O (stereo not given) | 1 | 0 | -7 | -6 | -10 | . | .
O=C(NC1CC1)c1ccc2c(c1)C1C3CCC(C3)C1C(c1ccccc1)N2 (stereo not given) | 9.6* | 1 | 10 | 6 | 17 | 11 | 9.4*
COC(=O)CN1C(=O)C2(C(C#N)=C(N)Oc3c2c(C)nn3-c2ccccc2)c2ccccc21 (stereo not given) | 13* | -1 | 1 | 4 | 4 | -2 | 2
Cc1cc(C)cc(C(=O)OCCN(C)C2CN(Cc3cn(Cc4ccccc4F)nn3)S(=O)(=O)C2)c1 (stereo not given) | 2 | 1 | 3 | 1 | 3 | . | .
Cc1ccc(S(=O)(=O)N2C[C@H]3C(=O)C[C@@H](c4ccccc4)N(S(=O)(=O)c4ccccc4C)[C@H]3C[C@H]2c2ccccc2)cc1 | 11* | -1 | 4 | 4 | 13 | 22* | 9.9*
CC1CN(C(=O)COc2ncnc3ccccc23)CC(C)O1 (stereo not given) | 9.7* | 0 | 7 | 4 | -4 | -6 | 1
